Assay results from the supplement of paper PMC6992640.

What was measured:
HCI01 = cells of a triple-negative basal-like breast cancer xenograft; assay: cell viability of combination (% of vehicle); higher = less cytotoxic; settings: 1 µM; 72 h; partner dose: 10 nM
Method: (§1)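 PDX cells were treated for 72 h with each drug at 1 µM plus carfilzomib (10 nM; 100 nM for WHIM2). Luciferase viability is expressed as percent of vehicle.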

UCD52 = cells of a triple-negative basal-like breast cancer xenograft; assay: as above; settings: 1 µM; 72 h; partner dose: 10 nM
Method: as §1

Structure (SMILES)	cell viability of combination (HCI01)	cell viability of combination (UCD52)
CCc1oc2ccccc2c1C(=O)c1cc(Br)c(O)c(Br)c1 [Benzbromarone] + CC(C)C[C@H](NC(=O)[C@H](CCc1ccccc1)NC(=O)CN1CCOCC1)C(=O)N[C@@H](Cc1ccccc1)C(=O)N[C@@H](CC(C)C)C(=O)[C@@]1(C)CO1 [Carfilzomib]	84.6	63.1
CNC(=O)c1cc(Oc2ccc(NC(=O)Nc3ccc(Cl)c(C(F)(F)F)c3)c(F)c2)ccn1 [Regorafenib] + CC(C)C[C@H](NC(=O)[C@H](CCc1ccccc1)NC(=O)CN1CCOCC1)C(=O)N[C@@H](Cc1ccccc1)C(=O)N[C@@H](CC(C)C)C(=O)[C@@]1(C)CO1 [Carfilzomib]	74.6	58.6
Cc1c(-c2ccc(O)cc2)n(Cc2ccc(OCCN3CCCCCC3)cc2)c2ccc(O)cc12.Cl [Bazedoxifene HCl] + CC(C)C[C@H](NC(=O)[C@H](CCc1ccccc1)NC(=O)CN1CCOCC1)C(=O)N[C@@H](Cc1ccccc1)C(=O)N[C@@H](CC(C)C)C(=O)[C@@]1(C)CO1 [Carfilzomib]	107	64.4
CN1CCN(CCCN2c3ccccc3Sc3ccc(C(F)(F)F)cc32)CC1.Cl.Cl [Trifluoperazine 2HCl] + CC(C)C[C@H](NC(=O)[C@H](CCc1ccccc1)NC(=O)CN1CCOCC1)C(=O)N[C@@H](Cc1ccccc1)C(=O)N[C@@H](CC(C)C)C(=O)[C@@]1(C)CO1 [Carfilzomib]	76.2	59.5
COc1cccc2c1C(=O)c1c(O)c3c(c(O)c1C2=O)CC(O)(C(=O)CO)CC3OC1CC(N)C(O)C(C)O1.Cl (stereo not drawn) [Epirubicin HCl] + CC(C)C[C@H](NC(=O)[C@H](CCc1ccccc1)NC(=O)CN1CCOCC1)C(=O)N[C@@H](Cc1ccccc1)C(=O)N[C@@H](CC(C)C)C(=O)[C@@]1(C)CO1 [Carfilzomib]	73.9	21
COc1cc2c(Nc3ccc(Br)cc3F)ncnc2cc1OCC1CCN(C)CC1 [Vandetanib (ZD6474)] + CC(C)C[C@H](NC(=O)[C@H](CCc1ccccc1)NC(=O)CN1CCOCC1)C(=O)N[C@@H](Cc1ccccc1)C(=O)N[C@@H](CC(C)C)C(=O)[C@@]1(C)CO1 [Carfilzomib]	64.1	39.4
CO[C@H]1/C=C/O[C@@]2(C)Oc3c(C)c(O)c4c(O)c(c(/C=N/N5CCN(C6CCCC6)CC5)c(O)c4c3C2=O)NC(=O)/C(C)=C\C=C\[C@H](C)[C@H](O)[C@@H](C)[C@@H](O)[C@@H](C)[C@H](OC(C)=O)[C@@H]1C [Rifapentine] + CC(C)C[C@H](NC(=O)[C@H](CCc1ccccc1)NC(=O)CN1CCOCC1)C(=O)N[C@@H](Cc1ccccc1)C(=O)N[C@@H](CC(C)C)C(=O)[C@@]1(C)CO1 [Carfilzomib]	78.8	58.6
CN(C)CC=CC(=O)Nc1cc2c(Nc3ccc(F)c(Cl)c3)ncnc2cc1OC1CCOC1 (stereo not drawn) [Afatinib (BIBW2992)] + CC(C)C[C@H](NC(=O)[C@H](CCc1ccccc1)NC(=O)CN1CCOCC1)C(=O)N[C@@H](Cc1ccccc1)C(=O)N[C@@H](CC(C)C)C(=O)[C@@]1(C)CO1 [Carfilzomib]	63.1	26.2
CSc1ccc2c(c1)N(CCC1CCCCN1C)c1ccccc1S2.Cl (stereo not drawn) [Thioridazine HCl] + CC(C)C[C@H](NC(=O)[C@H](CCc1ccccc1)NC(=O)CN1CCOCC1)C(=O)N[C@@H](Cc1ccccc1)C(=O)N[C@@H](CC(C)C)C(=O)[C@@]1(C)CO1 [Carfilzomib]	77.7	64.4
COC(=O)c1ccc2c(c1)NC(=O)C2=C(Nc1ccc(N(C)C(=O)CN2CCN(C)CC2)cc1)c1ccccc1 [Nintedanib (BIBF 1120)] + CC(C)C[C@H](NC(=O)[C@H](CCc1ccccc1)NC(=O)CN1CCOCC1)C(=O)N[C@@H](Cc1ccccc1)C(=O)N[C@@H](CC(C)C)C(=O)[C@@]1(C)CO1 [Carfilzomib]	76.4	37.5
C#Cc1cccc(Nc2ncnc3cc(OCCOC)c(OCCOC)cc23)c1 [Erlotinib] + CC(C)C[C@H](NC(=O)[C@H](CCc1ccccc1)NC(=O)CN1CCOCC1)C(=O)N[C@@H](Cc1ccccc1)C(=O)N[C@@H](CC(C)C)C(=O)[C@@]1(C)CO1 [Carfilzomib]	66.8	49.1
Cc1ccc(NC(=O)c2ccc(CN3CCN(C)CC3)cc2)cc1Nc1nc(-c2cccnc2)cs1 [Masitinib (AB1010)] + CC(C)C[C@H](NC(=O)[C@H](CCc1ccccc1)NC(=O)CN1CCOCC1)C(=O)N[C@@H](Cc1ccccc1)C(=O)N[C@@H](CC(C)C)C(=O)[C@@]1(C)CO1 [Carfilzomib]	86.3	69.6
COC(=O)C1=C(C)NC(C)=C(C(=O)OC2CCCN(Cc3ccccc3)C2)C1c1cccc([N+](=O)[O-])c1.Cl (stereo not drawn) [Benidipine HCl] + CC(C)C[C@H](NC(=O)[C@H](CCc1ccccc1)NC(=O)CN1CCOCC1)C(=O)N[C@@H](Cc1ccccc1)C(=O)N[C@@H](CC(C)C)C(=O)[C@@]1(C)CO1 [Carfilzomib]	106	57.7
CC(C)CC(NC(=O)C(CCc1ccccc1)NC(=O)CN1CCOCC1)C(=O)NC(Cc1ccccc1)C(=O)NC(CC(C)C)C(=O)C1(C)CO1 (stereo not drawn) [Carfilzomib (PR-171)] + CC(C)C[C@H](NC(=O)[C@H](CCc1ccccc1)NC(=O)CN1CCOCC1)C(=O)N[C@@H](Cc1ccccc1)C(=O)N[C@@H](CC(C)C)C(=O)[C@@]1(C)CO1 [Carfilzomib]	31	14.2
O=C(c1ccc(F)c(F)c1Nc1ccc(I)cc1F)N1CC(O)(C2CCCCN2)C1 (stereo not drawn) [Cobimetinib] + CC(C)C[C@H](NC(=O)[C@H](CCc1ccccc1)NC(=O)CN1CCOCC1)C(=O)N[C@@H](Cc1ccccc1)C(=O)N[C@@H](CC(C)C)C(=O)[C@@]1(C)CO1 [Carfilzomib]	65.6	44.7
COc1cc2nccc(Oc3ccc(NC(=O)NC4CC4)c(Cl)c3)c2cc1C(N)=O [Lenvatinib (E7080)] + CC(C)C[C@H](NC(=O)[C@H](CCc1ccccc1)NC(=O)CN1CCOCC1)C(=O)N[C@@H](Cc1ccccc1)C(=O)N[C@@H](CC(C)C)C(=O)[C@@]1(C)CO1 [Carfilzomib]	97.9	38.2
CC(C)(C)NC(=O)C1CC2CCCCC2CN1CC(O)C(Cc1ccccc1)NC(=O)C(CC(N)=O)NC(=O)c1ccc2ccccc2n1.CS(=O)(=O)O (stereo not drawn) [Saquinavir mesylate] + CC(C)C[C@H](NC(=O)[C@H](CCc1ccccc1)NC(=O)CN1CCOCC1)C(=O)N[C@@H](Cc1ccccc1)C(=O)N[C@@H](CC(C)C)C(=O)[C@@]1(C)CO1 [Carfilzomib]	79.5	60.2
CC(C)(C)Cn1c(N)nc2ccc(-c3[nH]c(C(C)(C)C)nc3-c3ccc(F)cc3)nc21.CS(=O)(=O)O.CS(=O)(=O)O + CC(C)C[C@H](NC(=O)[C@H](CCc1ccccc1)NC(=O)CN1CCOCC1)C(=O)N[C@@H](Cc1ccccc1)C(=O)N[C@@H](CC(C)C)C(=O)[C@@]1(C)CO1 [Carfilzomib]	61.9	29.3
Cc1cn(-c2cc(NC(=O)c3ccc(C)c(Nc4nccc(-c5cccnc5)n4)c3)cc(C(F)(F)F)c2)cn1 [Nilotinib(AMN-107)] + CC(C)C[C@H](NC(=O)[C@H](CCc1ccccc1)NC(=O)CN1CCOCC1)C(=O)N[C@@H](Cc1ccccc1)C(=O)N[C@@H](CC(C)C)C(=O)[C@@]1(C)CO1 [Carfilzomib]	69.1	45.7
Cn1cnc2c(F)c(Nc3ccc(Br)cc3F)c(C(=O)NOCCO)cc21 + CC(C)C[C@H](NC(=O)[C@H](CCc1ccccc1)NC(=O)CN1CCOCC1)C(=O)N[C@@H](Cc1ccccc1)C(=O)N[C@@H](CC(C)C)C(=O)[C@@]1(C)CO1 [Carfilzomib]	67.1	50.1
Clc1ccc(C(Cn2ccnc2)OCc2c(Cl)cccc2Cl)c(Cl)c1.O=[N+]([O-])O (stereo not drawn) [Isoconazole nitrate] + CC(C)C[C@H](NC(=O)[C@H](CCc1ccccc1)NC(=O)CN1CCOCC1)C(=O)N[C@@H](Cc1ccccc1)C(=O)N[C@@H](CC(C)C)C(=O)[C@@]1(C)CO1 [Carfilzomib]	92.6	61.5
CC(C)C1=CC(=C2NNC(=O)N2c2ccc3c(ccn3C)c2)C(=O)C=C1O [Ganetespib (STA-9090)] + CC(C)C[C@H](NC(=O)[C@H](CCc1ccccc1)NC(=O)CN1CCOCC1)C(=O)N[C@@H](Cc1ccccc1)C(=O)N[C@@H](CC(C)C)C(=O)[C@@]1(C)CO1 [Carfilzomib]	66.1	58.6
COc1ncc(-c2ccc3nccc(-c4ccnnc4)c3c2)cc1NS(=O)(=O)c1ccc(F)cc1F + CC(C)C[C@H](NC(=O)[C@H](CCc1ccccc1)NC(=O)CN1CCOCC1)C(=O)N[C@@H](Cc1ccccc1)C(=O)N[C@@H](CC(C)C)C(=O)[C@@]1(C)CO1 [Carfilzomib]	37.6	17.6
CN(C)CCOc1ccc(C(=C(CCCl)c2ccccc2)c2ccccc2)cc1.O=C(O)CC(O)(CC(=O)O)C(=O)O [Toremifene Citrate] + CC(C)C[C@H](NC(=O)[C@H](CCc1ccccc1)NC(=O)CN1CCOCC1)C(=O)N[C@@H](Cc1ccccc1)C(=O)N[C@@H](CC(C)C)C(=O)[C@@]1(C)CO1 [Carfilzomib]	103	70.2
